Assay results published in PubChem BioAssay AID2642 (Johns Hopkins Ion Channel Center, 2010).
The campaign covered roughly 310,000 compounds. About 3,900 (1.3%) were called active.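 The calls were made as follows: active = compounds whose thallium flux B-score, printed positive for inhibition, exceeds three library SD while starting fluorescence stays within three; inactive = the rest.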 The sample as a whole holds a higher share of actives than the screen did.

molecular target: Potassium voltage-gated channel subfamily KQT member 1 (Homo sapiens) (UniProt P51787); test: inhibitors of human KCNQ1 channel, primary screen, cell-based, thallium flux, high-throughput (AID 2642); conditions: CHO-K1 KCNQ1, FluxOR thallium flux fluorescence, at 10 µM; hits give high values;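 also: channel opened by potassium depolarization with thallium stimulus after 20 min compound exposure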
Sequence (P51787 whole entry, looked up): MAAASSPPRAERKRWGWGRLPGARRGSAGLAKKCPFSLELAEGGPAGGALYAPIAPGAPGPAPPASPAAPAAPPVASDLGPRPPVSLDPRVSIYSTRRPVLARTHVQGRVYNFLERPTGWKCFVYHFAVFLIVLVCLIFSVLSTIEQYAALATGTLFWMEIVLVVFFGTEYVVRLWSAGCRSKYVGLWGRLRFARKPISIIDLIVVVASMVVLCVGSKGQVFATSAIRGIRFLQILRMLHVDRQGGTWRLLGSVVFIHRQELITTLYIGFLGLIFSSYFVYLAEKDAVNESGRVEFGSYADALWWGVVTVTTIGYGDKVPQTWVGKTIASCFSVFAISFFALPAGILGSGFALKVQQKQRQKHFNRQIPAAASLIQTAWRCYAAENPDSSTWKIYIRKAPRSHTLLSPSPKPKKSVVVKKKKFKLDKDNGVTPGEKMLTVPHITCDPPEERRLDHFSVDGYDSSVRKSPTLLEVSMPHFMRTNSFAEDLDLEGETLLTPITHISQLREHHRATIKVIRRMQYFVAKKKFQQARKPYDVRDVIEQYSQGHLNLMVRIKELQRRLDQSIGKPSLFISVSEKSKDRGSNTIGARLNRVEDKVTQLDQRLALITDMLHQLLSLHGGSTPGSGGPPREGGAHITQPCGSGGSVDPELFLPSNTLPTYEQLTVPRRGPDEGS

B-score, inactive:
COc1ccc(NC(=O)c2cnc(NS(=O)(=O)c3ccccc3)nc2)cc1
COCCN1Cc2cccc(C(=O)Nc3ccccc3OC)c2C1=O
Nc1nnnn1/N=C/c1cc([N+](=O)[O-])ccc1O
COc1ccc(CCNc2cc(N3CCN(C(=O)c4ccccc4OC)CC3)ccc2[N+](=O)[O-])cc1OC
CCc1cc(C(N)=O)c(NC(=O)c2ccc(OC)cc2)s1
Cc1csc(NC(=O)CSc2nnc(-c3cccnc3)o2)n1
CCCCN(CC)CCNC(=O)CCNC(=O)Cn1ccc2ccccc2c1=O
COc1ccc(-n2c(C)cc(C(=O)COC(=O)c3cc(OC)c(OC)cc3NC(=O)c3cccs3)c2C)cc1
Cc1ccc(S(=O)(=O)N2CCC3(CC2)OCCO3)c(C)c1
CCOC(=O)c1nnn(-c2nonc2-n2cccc2)c1CN1CCC(C(=O)OCC)CC1
Cc1ccc(C(=O)OCC(=O)NC(=O)Cc2ccccc2)c(O)c1
COc1cccc(/C=N/NC(=O)c2[nH]nc3c2CCc2ccccc2-3)c1O
COc1cc(C(=O)N/C(=C\c2cn(C)c3ccccc23)C(=O)N2CCOCC2)cc(OC)c1OC
Cc1ccc(Cl)cc1NC(=O)C1CCCN(c2cnccn2)C1 (centres undefined)
CSC1=N/C(=C\C=C\c2cccs2)C(=O)S1
O=C1NC(=Nc2ccc(Cl)cc2)SC1Cc1cccc(Cl)c1Cl (centres undefined)
Cc1cc(C)nc(S/C=C/C(=O)c2ccccc2)n1
O=C(NCC1CCCO1)c1cc(-c2ccccc2)nc2ccccc12 (centres undefined)
CC(=O)NCCC(=O)Nc1nc(-c2ccc3c(c2)OCCO3)cs1
Cc1ccc(NC2=C(Cl)C(=O)OC2OC(=O)c2ccccc2C)cc1 (centres undefined)
CCOc1cc(NC(=S)NCCCN(C)C)c(OCC)cc1NC(=O)C1CC1
O=C(Cn1nnc2ccccc2c1=O)Nc1cc(C(F)(F)F)ccc1N1CCOCC1
CCOC(=O)C1(CCOc2ccccc2)CCN(Cc2ccc(C#CCCO)cc2)CC1
COc1ccccc1C(=O)NC(CCSC)C(=O)N1CCN(C/C=C/c2ccccc2)CC1 (centres undefined)
N#Cc1ccc(C(=O)Nc2nc(-c3cccs3)c(C(=O)C(F)(F)F)s2)cc1
Cc1cc(/C=C2/C(=N)N3C(=NC2=O)SN=C3S(C)(=O)=O)c(C)n1-c1ccccc1
Cc1cccc(N2CCN(C(c3ccc(N(C)C)cc3)c3nnnn3C(C)(C)C)CC2)c1C (centres undefined)
CC1Cc2ccccc2N1S(=O)(=O)c1ccc(Cl)nc1 (centres undefined)
CCOC(=O)c1cnc2c(c(C)nn2CC)c1Cl
COC(=O)c1ccc(NC(=O)c2cc(Cl)ccc2OC)cc1
COc1ccc(CCNc2ncnc3c2nnn3Cc2ccccc2)cc1
O=C(Nc1nnc(S(=O)(=O)N2CCOCC2)s1)c1cccc(Br)c1
COc1cccc(NC(=O)[C@H](Cc2c[nH]c3ccccc23)NC(=O)[C@@H]2Cc3ccccc3CN2)c1
CC[C@@]12C(=O)N(c3ccccc3)C(=O)N1[C@H](c1ccc(Br)cc1)[C@@H]1C(=O)N(C(C)(C)C)C(=O)[C@@H]12
O=C(CN1C(=O)NC2(CCCCC2)C1=O)NCCc1c[nH]c2ccccc12
COc1ccccc1NC(=O)C1CCN(C(=O)c2ccc(C(C)(C)C)cc2)CC1
CC1CCC(NC(=O)C2c3ccccc3C(=O)N2Cc2ccc3c(c2)OCO3)CC1 (centres undefined)
CCOc1ccc(N/C(N)=N/c2nc(C)c(C)c(=O)[nH]2)cc1
CCn1ccnc1CN(C)C(=O)c1cc(COc2ccc(-n3cncn3)cc2)on1
CNS(=O)(=O)c1ccc(N2CCCC2=O)c([N+](=O)[O-])c1
CCCc1nnc(SCC(=O)Nc2ccc(C(=O)OCC)cc2)o1
COc1cc(OC)c(OC)cc1/C=N/Nc1ncnc2c1[nH]c1ccc(C)cc12
COCCn1c(SCC(=O)Nc2cc(OC)ccc2OC)nc2c(c1=O)SC(C)C2 (centres undefined)
CNC(=O)C1CC(=O)N(Cc2ccc3c(c2)OCO3)C(=Nc2ccc(F)cc2)S1 (centres undefined)
Cc1ccc(CNC(=O)CSc2nnc3c(n2)[nH]c2ccc(F)cc23)cc1
Cc1noc(C)c1CSCC(=O)Nc1ccc(Br)cc1Cl
Cc1nc(C(=O)N2CCCC(C(=O)c3ccc(Cl)cc3)C2)cs1 (centres undefined)
COc1ccc(C2CC(c3cccs3)=NN2c2ccccc2)cc1 (centres undefined)
NS(=O)(=O)c1ccc(CCNC(=O)CNC(=O)Cc2ccccc2)cc1
CCOC(=O)C1CCc2nc3ccccc3c(=O)n21 (centres undefined)
O=C(O)c1ccc(N/N=C/c2cn(-c3ccccc3)nc2-c2cccs2)cc1
Cc1nnc(SCC(=O)Nc2ncc3c(n2)CC(C)(C)CC3=O)s1
COc1ccc(-c2cc(C(F)(F)F)nc(NCc3cccnc3)n2)cc1
Cc1c(CN2CC[C@@H](N3CCN(c4ccccn4)CC3)[C@H](O)C2)[nH]c2ccc(F)cc12
COc1ccc(C2CC(=O)n3c(nc4ccccc43)S2)cc1OC (centres undefined)
COc1ccc(NC(=O)CN2C(=O)COc3ccc(S(=O)(=O)N4CCOCC4)cc32)c(OC)c1
Cc1cccc(C(=O)Nc2nnc(S(=O)(=O)N3CCCCCC3)s2)c1
Clc1ccc(C2[C@H]3CN(CC4CCCCC4)[C@H](c4ccccc4)C34CC2(c2cccnc2)C4)cn1 (some centres undefined)
Cc1cccc(NC(=O)C2CCCN(C(=O)Nc3ccc(F)cc3)C2)c1C (centres undefined)
COc1ccc(Cl)cc1NC(=O)NC(C)C(C)(C)C (centres undefined)
CCc1ccc(OCC(=O)NCC(c2ccc(Cl)cc2)N2CCCCC2)cc1 (centres undefined)
COc1ccccc1N(C)S(=O)(=O)c1ccc(Cl)c(C(=O)Nc2ccncc2)c1
Cc1cccc(NC(=O)NC(=S)NC(=O)c2ccccc2)c1
O=S(=O)(c1ccccc1)N1CCc2ccccc21
COc1cc(OC)cc(C(=O)NC(=S)N2CCN(c3ccc(C(F)(F)F)cc3[N+](=O)[O-])CC2)c1
COc1cccc2c1OCC(C(=O)NCc1ccc(Cl)cc1Cl)=C2
COc1cccc(C2CC(c3ccccc3)=NN2S(=O)(=O)c2ccccc2)c1OC (centres undefined)
CCCCSCCCNC(=O)C1CCC(CNS(=O)(=O)c2ccc(NC(C)=O)cc2)CC1 (centres undefined)
COCn1c(C(O)c2ccccc2)cc2ccccc21 (centres undefined)
COc1ccc(CN(C)C(=O)Cc2c[nH]c3ccccc23)c(OC)c1OC
CNC(=S)N1N=C(c2ccccc2)CC1c1ccc(Br)cc1 (centres undefined)
CCOC(=O)N1CCN(c2c(NCCCN3CCCC(C)C3)c(=O)c2=O)CC1 (centres undefined)
CCOC(=O)N1CCN(C(=O)c2cc3c(-c4ccc(Cl)cc4)nn(C)c3s2)CC1
C#CCCOC(=O)N1C2=NC(C(=O)OC)=C(C(=O)OC)[C@@H]3N(C)c4ccc(OC)cc4[C@]23C[C@H]1C(=O)OC
Cc1cc(CNC(=O)c2cccc([N+](=O)[O-])c2)c2ccccc2n1
COc1ccc(/C=N/n2c(C)cc(C)cc2=O)cc1
Cc1cccc(NC(=S)NC23CN4CN(CN(C4)C2)C3)c1
CCOC(=O)N1CCN(C(=O)c2ccc(S(=O)(=O)Nc3cccc(C(F)(F)F)c3)cc2)CC1
CN(C)c1ccc(/C=N\S(=O)(=O)c2ccccc2)cc1
Cc1csc(NC(=S)Nc2cccc(Cl)c2)n1
CCOc1ccc(NC(=O)CN(C)C(=O)c2c(C)noc2C)cc1OCC
COCCOC1CCN(C(=O)c2ccc(OC)c(OC3CCN(C(C)C)CC3)c2)CC1
CC1CCCC(N2CCN(C(=O)c3ccc(F)cc3)CC2)C1 (centres undefined)
O=C(Nc1ccc2c(c1)OCCO2)C(c1ccc(F)cc1)N1CCCCC1 (centres undefined)
Cc1cccc(N2CCN(C(=O)c3cc4c(=O)[nH]c5ccccc5c4n3C)CC2)c1C

B-score, active:
CC(C)(C)Cc1nnc(NC(=O)c2cc(-c3ccccc3)nc3ccccc23)s1 11
Cc1ccc(-c2nn(-c3ccccc3)cc2/C=N/NC(=O)c2ccc3c(c2)OCO3)cc1 6
Cc1nc2ccccc2cc1OCc1ccc(F)cc1 11
CCCN1Cc2cccc(C(=O)NCc3ccccc3)c2C1=O 8
CCC(=C/c1sc2ccc3ccccc3c2[n+]1C)/C=C1\Sc2ccc3ccccc3c2N1C 19
Clc1ccccc1CSc1nnc(-c2ccco2)c(-c2ccco2)n1 11
O=C(c1ccncc1)N1CCN(S(=O)(=O)c2cc(C(F)(F)F)cc(C(F)(F)F)c2)CC1 6
Cc1nn(C)cc1N1C(=O)c2cccc3c(N)ccc(c23)C1=O 22
COc1ccc(C(=O)N2CCc3cc(OC)c(OC)cc3C2c2cccc([N+](=O)[O-])c2)cc1 (centres undefined) 7
O=C(Nc1ccc2ccccc2c1)Nc1ccc2snnc2c1 8
FC(F)(F)c1cccc(NC(=S)Nc2cccc(Cl)c2)c1 18
Cc1cc(C)cc(NC(=O)NC2CCCCCCC2)c1 7
COC(=O)c1ccc(NC(=O)Nc2ccc(C)cc2)cc1 7
NC(=O)c1ccc(NC(=O)COC(=O)c2c3c(nc4ccccc24)/C(=C\c2ccc4c(c2)OCO4)CCC3)cc1 7
CCN(CC)CCN(C(=O)c1cc(Cl)sc1Cl)c1nc2cc3c(cc2s1)OCO3 7
O=C(NC(=S)Nc1ccccc1C(=O)O)c1ccc(-c2ccc(Br)cc2)o1 7
CC1Cc2ccccc2N1C(=O)c1cc2sccc2n1Cc1ccccc1 (centres undefined) 6
Brc1ccc(C2CC(c3ccccc3)=Nc3ccccc3N2)cc1 (centres undefined) 10
O=C(NNC(=S)NC(=O)c1cn(-c2ccccc2)nc1-c1ccccc1)c1ccncc1 6
